Our source for the Inhibition index values is ChEMBL document CHEMBL4303097 (2020).

In all, about 1,500 compounds were measured (“Inhibition index”: median about 0.17, highest 2% from about 1.3 on). Only a selection was taken, and the highest values are over-represented in it overall.

The subject of this test is SARS-CoV-2. Briefly: Inhibition of cell viability relative to arbidol control (inhibition index > 1 indicates higher activity) measured by fluorescence (OD590nm) in Vero E6 cells infected with SARS-CoV-2 (strain BavPat1) at MOI 0.002 after 72hrs. Type of test: functional, Chlorocebus sabaeus, Vero C1008.
`CNC(=C[N+](=O)[O-])NCCSCc1ccc(CN(C)C)o1.Cl` [RANITIDINE HYDROCHLORIDE] came in with an Inhibition index of 0.09309.

For `CC(O)C(=O)O.CCOc1ccc2nc3cc(N)ccc3c(N)c2c1`, the Inhibition index is 0.4974. The compound `CCOc1nc2cccc(C(=O)O)c2n1Cc1ccc(-c2ccccc2-c2nnn[nH]2)cc1` displayed an Inhibition index of 1.166. With `C[C@]12CC[C@H]3C(=CCc4cc(O)ccc43)[C@@H]1CCC2=O` [EQUILIN], the Inhibition index was determined as 1.282. With `C[C@H](CCc1ccccc1)NC[C@H](O)c1ccc(O)c(C(N)=O)c1` [DILEVALOL], the Inhibition index was 1.277. The figure for `CCSc1ccc2c(c1)N(CCCN1CCN(C)CC1)c1ccccc1S2.O=C(O)/C=C\C(=O)O` is -0.4349; for `CC(C)NCC(O)c1ccc2ccccc2c1.Cl` (stereo not drawn) it is 0.8858. As for `Cl.O=C1CC2(CCCC2)CC(=O)N1CCCCN1CCN(c2ncccn2)CC1` [BUSPIRONE HYDROCHLORIDE], the Inhibition index was 1.176. Regarding `Clc1ccc(CCC(Cn2ccnc2)Sc2c(Cl)cccc2Cl)cc1.O=[N+]([O-])O` (stereo not drawn) [BUTOCONAZOLE NITRATE], the Inhibition index came to -0.1062. Take `CC1(C)S[C@@H]2[C@H](NC(=O)C(C(=O)O)c3ccsc3)C(=O)N2[C@H]1C(=O)[O-].[Na+]` (stereo partly drawn): the Inhibition index is given as 0.09416. The figure for `C[C@]12CCC(=O)C=C1C=C[C@@H]1[C@@H]2CC[C@@]2(C)[C@H]1CC[C@@]2(O)CCC(=O)[O-].[K+]` [CANRENOATE POTASSIUM] is 0.2042. Turning to `COc1cc(C)c(/C=C/C(C)=C/C=C/C(C)=C/C(=O)O)c(C)c1C` [ACITRETIN], the Inhibition index is 0.2609. The figure for `C/C(=C(\CCOC(=O)c1ccccc1)SS/C(CCOC(=O)c1ccccc1)=C(\C)N(C=O)Cc1cnc(C)nc1N)N(C=O)Cc1cnc(C)nc1N` is 1.055; for `CC1=C(C(=O)O)N2C(=O)[C@@H](NC(=O)[C@H](N)c3ccc(O)cc3)[C@H]2SC1` [CEFADROXIL] it is 0.02715. As for `CC(=O)[C@H]1CC[C@H]2[C@@H]3CCC4=CC(=O)CC[C@]4(C)[C@H]3CC[C@]12C` [PROGESTERONE], the Inhibition index is 0.4087. For the compound `CC(C)(C)NC[C@H](O)COc1cccc2c1CCCC2=O.Cl` [LEVOBUNOLOL HYDROCHLORIDE], the Inhibition index is recorded as 0.5259.

In the case of `CC(NCCc1ccc(O)cc1)C(O)c1ccc(O)cc1.Cl` (stereo not drawn) [RITODRINE HYDROCHLORIDE], the Inhibition index is 0.3972. Take `CC(=O)O[C@]1(C(C)=O)CC[C@H]2[C@@H]3C=C(Cl)C4=CC(=O)C5CC5[C@]4(C)[C@H]3CC[C@@]21C` (stereo partly drawn): the Inhibition index is reported as 0.4824.
